Results published in the supplement of paper PMC6992640.

The compounds below were run on UCD52 (cells of a triple-negative basal-like breast cancer xenograft) (assay: cell viability of combination (% of vehicle); higher = less cytotoxic). Conditions: 1 µM; 72 h; partner dose: 10 nM.
Description: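 PDX cells were treated for 72 h with each drug at 1 µM plus carfilzomib (10 nM; 100 nM for WHIM2). Luciferase viability is expressed as percent of vehicle.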

SMILES | cell viability of combination
Cl.Clc1ccccc1CN1CCc2sccc2C1 [Ticlopidine HCl] + CC(C)C[C@H](NC(=O)[C@H](CCc1ccccc1)NC(=O)CN1CCOCC1)C(=O)N[C@@H](Cc1ccccc1)C(=O)N[C@@H](CC(C)C)C(=O)[C@@]1(C)CO1 [Carfilzomib] | 58.7
CSc1ccc2c(c1)N(CCC1CCCCN1C)c1ccccc1S2.Cl (stereo not given) [Thioridazine HCl] + CC(C)C[C@H](NC(=O)[C@H](CCc1ccccc1)NC(=O)CN1CCOCC1)C(=O)N[C@@H](Cc1ccccc1)C(=O)N[C@@H](CC(C)C)C(=O)[C@@]1(C)CO1 [Carfilzomib] | 64.4
Cl.OC(CNCC(O)C1CCc2cc(F)ccc2O1)C1CCc2cc(F)ccc2O1 (stereo not given) [Nebivolol] + CC(C)C[C@H](NC(=O)[C@H](CCc1ccccc1)NC(=O)CN1CCOCC1)C(=O)N[C@@H](Cc1ccccc1)C(=O)N[C@@H](CC(C)C)C(=O)[C@@]1(C)CO1 [Carfilzomib] | 64.3
Oc1c(Cl)cc(Cl)c2cccnc12 [Chloroxine] + CC(C)C[C@H](NC(=O)[C@H](CCc1ccccc1)NC(=O)CN1CCOCC1)C(=O)N[C@@H](Cc1ccccc1)C(=O)N[C@@H](CC(C)C)C(=O)[C@@]1(C)CO1 [Carfilzomib] | 62.4
COc1cccc2c1C(=O)c1c(O)c3c(c(O)c1C2=O)C[C@@](O)(C(C)=O)C[C@@H]3O[C@H]1C[C@H](N)[C@H](O)[C@H](C)O1.Cl [Daunorubicin HCl] + CC(C)C[C@H](NC(=O)[C@H](CCc1ccccc1)NC(=O)CN1CCOCC1)C(=O)N[C@@H](Cc1ccccc1)C(=O)N[C@@H](CC(C)C)C(=O)[C@@]1(C)CO1 [Carfilzomib] | 17.1
CC[C@@]1(O)C(=O)OCc2c1cc1n(c2=O)Cc2cc3c(CN(C)C)c(O)ccc3nc2-1 [Topotecan] + CC(C)C[C@H](NC(=O)[C@H](CCc1ccccc1)NC(=O)CN1CCOCC1)C(=O)N[C@@H](Cc1ccccc1)C(=O)N[C@@H](CC(C)C)C(=O)[C@@]1(C)CO1 [Carfilzomib] | 57.9
CCc1cnn2c(NCc3ccc[n+]([O-])c3)cc(N3CCCCC3CCO)nc12 (stereo not given) + CC(C)C[C@H](NC(=O)[C@H](CCc1ccccc1)NC(=O)CN1CCOCC1)C(=O)N[C@@H](Cc1ccccc1)C(=O)N[C@@H](CC(C)C)C(=O)[C@@]1(C)CO1 [Carfilzomib] | 23.7
CCOc1nc2cccc(C(=O)OC(C)OC(=O)OC3CCCCC3)c2n1Cc1ccc(-c2ccccc2-c2nn[nH]n2)cc1 (stereo not given) [Candesartan Cilexetil] + CC(C)C[C@H](NC(=O)[C@H](CCc1ccccc1)NC(=O)CN1CCOCC1)C(=O)N[C@@H](Cc1ccccc1)C(=O)N[C@@H](CC(C)C)C(=O)[C@@]1(C)CO1 [Carfilzomib] | 61.4
COc1ccc2cc1Oc1ccc(cc1)CC1c3c(cc4c(c3Oc3cc5c(cc3OC)CCN(C)C5C2)OCO4)CCN1C (stereo not given) [Cepharanthine] + CC(C)C[C@H](NC(=O)[C@H](CCc1ccccc1)NC(=O)CN1CCOCC1)C(=O)N[C@@H](Cc1ccccc1)C(=O)N[C@@H](CC(C)C)C(=O)[C@@]1(C)CO1 [Carfilzomib] | 45.8
CCOc1cc2ncc(C#N)c(Nc3ccc(OCc4ccccn4)c(Cl)c3)c2cc1NC(=O)C=CCN(C)C [Neratinib (HKI-272)] + CC(C)C[C@H](NC(=O)[C@H](CCc1ccccc1)NC(=O)CN1CCOCC1)C(=O)N[C@@H](Cc1ccccc1)C(=O)N[C@@H](CC(C)C)C(=O)[C@@]1(C)CO1 [Carfilzomib] | 48.7
CCC(NC(=O)C(C)NC)C(=O)N1CC(O)CC1Cc1c(-c2[nH]c3cc(F)ccc3c2CC2CC(O)CN2C(=O)C(CC)NC(=O)C(C)NC)[nH]c2cc(F)ccc12 (stereo not given) + CC(C)C[C@H](NC(=O)[C@H](CCc1ccccc1)NC(=O)CN1CCOCC1)C(=O)N[C@@H](Cc1ccccc1)C(=O)N[C@@H](CC(C)C)C(=O)[C@@]1(C)CO1 [Carfilzomib] | 43
CC1(C)CCC(c2ccc(Cl)cc2)=C(CN2CCN(c3ccc(C(=O)NS(=O)(=O)c4ccc(NC(CCN5CCOCC5)CSc5ccccc5)c(S(=O)(=O)C(F)(F)F)c4)cc3)CC2)C1 (stereo not given) [ABT-263 (Navitoclax)] + CC(C)C[C@H](NC(=O)[C@H](CCc1ccccc1)NC(=O)CN1CCOCC1)C(=O)N[C@@H](Cc1ccccc1)C(=O)N[C@@H](CC(C)C)C(=O)[C@@]1(C)CO1 [Carfilzomib] | 31.8
O=C(O)CO.[NH2-].[NH2-].[Pt+2] [Nedaplatin] + CC(C)C[C@H](NC(=O)[C@H](CCc1ccccc1)NC(=O)CN1CCOCC1)C(=O)N[C@@H](Cc1ccccc1)C(=O)N[C@@H](CC(C)C)C(=O)[C@@]1(C)CO1 [Carfilzomib] | 68.8
CC(C)COc1ccc(CNC(=O)N(Cc2ccc(F)cc2)C2CCN(C)CC2)cc1 [Pimavanserin] + CC(C)C[C@H](NC(=O)[C@H](CCc1ccccc1)NC(=O)CN1CCOCC1)C(=O)N[C@@H](Cc1ccccc1)C(=O)N[C@@H](CC(C)C)C(=O)[C@@]1(C)CO1 [Carfilzomib] | 62.4
COc1cc(Nc2ncc(F)c(Nc3ccc4c(n3)N(COP(=O)(O)O)C(=O)C(C)(C)O4)n2)cc(OC)c1OC [Fostamatinib (R788)] + CC(C)C[C@H](NC(=O)[C@H](CCc1ccccc1)NC(=O)CN1CCOCC1)C(=O)N[C@@H](Cc1ccccc1)C(=O)N[C@@H](CC(C)C)C(=O)[C@@]1(C)CO1 [Carfilzomib] | 64.9
CN(C)CC=CC(=O)Nc1cc2c(Nc3ccc(F)c(Cl)c3)ncnc2cc1OC1CCOC1.O=C(O)C=CC(=O)O.O=C(O)C=CC(=O)O (stereo not given) [Afatinib dimaleate] + CC(C)C[C@H](NC(=O)[C@H](CCc1ccccc1)NC(=O)CN1CCOCC1)C(=O)N[C@@H](Cc1ccccc1)C(=O)N[C@@H](CC(C)C)C(=O)[C@@]1(C)CO1 [Carfilzomib] | 26.6
Cl.Nc1ccn(C2OC(CO)C(O)C2O)c(=O)n1 (stereo not given) [Cytarabine hydrochloride] + CC(C)C[C@H](NC(=O)[C@H](CCc1ccccc1)NC(=O)CN1CCOCC1)C(=O)N[C@@H](Cc1ccccc1)C(=O)N[C@@H](CC(C)C)C(=O)[C@@]1(C)CO1 [Carfilzomib] | 77.1
CC(C)(C)Cn1c(N)nc2ccc(-c3[nH]c(C(C)(C)C)nc3-c3ccc(F)cc3)nc21.CS(=O)(=O)O.CS(=O)(=O)O + CC(C)C[C@H](NC(=O)[C@H](CCc1ccccc1)NC(=O)CN1CCOCC1)C(=O)N[C@@H](Cc1ccccc1)C(=O)N[C@@H](CC(C)C)C(=O)[C@@]1(C)CO1 [Carfilzomib] | 29.3
CC1=CC(=O)c2ccccc2C1=O [Menadione] + CC(C)C[C@H](NC(=O)[C@H](CCc1ccccc1)NC(=O)CN1CCOCC1)C(=O)N[C@@H](Cc1ccccc1)C(=O)N[C@@H](CC(C)C)C(=O)[C@@]1(C)CO1 [Carfilzomib] | 62
CN(C(=O)CN(CCO)CC(=O)N(C)C(C)(C)Cc1ccccc1)C(C)(C)Cc1ccccc1 [Oxethazaine] + CC(C)C[C@H](NC(=O)[C@H](CCc1ccccc1)NC(=O)CN1CCOCC1)C(=O)N[C@@H](Cc1ccccc1)C(=O)N[C@@H](CC(C)C)C(=O)[C@@]1(C)CO1 [Carfilzomib] | 66.5
Clc1ccc(C(Cn2ccnc2)OCc2ccsc2Cl)c(Cl)c1 (stereo not given) [Tioconazole] + CC(C)C[C@H](NC(=O)[C@H](CCc1ccccc1)NC(=O)CN1CCOCC1)C(=O)N[C@@H](Cc1ccccc1)C(=O)N[C@@H](CC(C)C)C(=O)[C@@]1(C)CO1 [Carfilzomib] | 62.5
CNC(=O)c1cc(Oc2ccc(NC(=O)Nc3ccc(Cl)c(C(F)(F)F)c3)cc2)ccn1 [Sorafenib] + CC(C)C[C@H](NC(=O)[C@H](CCc1ccccc1)NC(=O)CN1CCOCC1)C(=O)N[C@@H](Cc1ccccc1)C(=O)N[C@@H](CC(C)C)C(=O)[C@@]1(C)CO1 [Carfilzomib] | 49
Cl.Cl.O=C1c2c(O)ccc(O)c2C(=O)c2c(NCCNCCO)ccc(NCCNCCO)c21 [Mitoxantrone HCl] + CC(C)C[C@H](NC(=O)[C@H](CCc1ccccc1)NC(=O)CN1CCOCC1)C(=O)N[C@@H](Cc1ccccc1)C(=O)N[C@@H](CC(C)C)C(=O)[C@@]1(C)CO1 [Carfilzomib] | 30
CO[C@H]1/C=C/O[C@@]2(C)Oc3c(C)c(O)c4c(O)c(c(/C=N/N5CCN(C6CCCC6)CC5)c(O)c4c3C2=O)NC(=O)/C(C)=C\C=C\[C@H](C)[C@H](O)[C@@H](C)[C@@H](O)[C@@H](C)[C@H](OC(C)=O)[C@@H]1C [Rifapentine] + CC(C)C[C@H](NC(=O)[C@H](CCc1ccccc1)NC(=O)CN1CCOCC1)C(=O)N[C@@H](Cc1ccccc1)C(=O)N[C@@H](CC(C)C)C(=O)[C@@]1(C)CO1 [Carfilzomib] | 58.6
COC(=O)c1ccc2c(c1)NC(=O)C2=C(Nc1ccc(N(C)C(=O)CN2CCN(C)CC2)cc1)c1ccccc1 [Nintedanib (BIBF 1120)] + CC(C)C[C@H](NC(=O)[C@H](CCc1ccccc1)NC(=O)CN1CCOCC1)C(=O)N[C@@H](Cc1ccccc1)C(=O)N[C@@H](CC(C)C)C(=O)[C@@]1(C)CO1 [Carfilzomib] | 37.5
